# Screening data deposited in PubChem BioAssay by several laboratories.
# Rows were chosen to be rich in hits. Some 5.4% of all compounds tested hit in one or more screens of this group.
# CSC inhib: cancer stem cell viability inhibitors, primary screen, luminescence | inhibition, % at 7.5 µM | 300,000 tested, 1.1% active | cancer stem cell-like cells viability | AID 2717, 2010; in the data active = inhibition above about 75%; inconclusive = no clear call, values can overlap the other calls; tested in HMLE shEcad cells
# Mdm2-MdmX inh: inhibitors of human Mdm2-MdmX association, primary screen, cell-based, luminescence, split luciferase, SaOS-2, uHTS; Protein Mdm4 (Homo sapiens) + E3 ubiquitin-protein ligase Mdm2 (Homo sapiens), …; 330,000 tested, 3% active; inhibition, % at 8 µM; SaOS-2 split-luciferase Mdm2/MdmX complementation;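 active = inhibition of at least 50% at 8 µM in the primary screen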
# Target sequence (O15151 whole entry, looked up): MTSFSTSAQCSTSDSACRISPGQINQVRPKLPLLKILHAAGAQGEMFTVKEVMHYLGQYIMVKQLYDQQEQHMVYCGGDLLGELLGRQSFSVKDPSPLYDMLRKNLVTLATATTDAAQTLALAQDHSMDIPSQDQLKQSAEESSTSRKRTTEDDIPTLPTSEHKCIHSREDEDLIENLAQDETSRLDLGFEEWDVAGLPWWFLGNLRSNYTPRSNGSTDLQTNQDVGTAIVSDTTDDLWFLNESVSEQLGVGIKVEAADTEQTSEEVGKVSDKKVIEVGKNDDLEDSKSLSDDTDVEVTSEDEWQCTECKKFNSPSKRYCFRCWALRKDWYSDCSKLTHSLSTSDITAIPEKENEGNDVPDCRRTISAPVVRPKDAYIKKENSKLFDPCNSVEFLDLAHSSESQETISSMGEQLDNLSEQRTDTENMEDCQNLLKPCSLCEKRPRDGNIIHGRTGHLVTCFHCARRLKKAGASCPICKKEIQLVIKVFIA
# Target sequence (Q00987 whole entry, looked up): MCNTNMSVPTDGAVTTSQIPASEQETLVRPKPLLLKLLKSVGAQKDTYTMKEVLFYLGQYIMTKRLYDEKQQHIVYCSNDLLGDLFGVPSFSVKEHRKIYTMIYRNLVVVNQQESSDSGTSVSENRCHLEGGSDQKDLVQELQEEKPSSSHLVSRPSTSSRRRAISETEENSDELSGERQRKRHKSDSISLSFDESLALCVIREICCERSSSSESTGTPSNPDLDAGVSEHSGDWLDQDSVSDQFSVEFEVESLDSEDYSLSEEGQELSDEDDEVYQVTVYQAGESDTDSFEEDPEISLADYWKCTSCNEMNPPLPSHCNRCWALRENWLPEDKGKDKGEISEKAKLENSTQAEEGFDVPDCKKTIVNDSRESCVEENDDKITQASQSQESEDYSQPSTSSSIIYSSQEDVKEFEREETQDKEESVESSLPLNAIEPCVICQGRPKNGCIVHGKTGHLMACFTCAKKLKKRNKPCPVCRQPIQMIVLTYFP
# SKKanGAS inh: S. pyogenes SKKanGAS growth inhibitors in kanamycin, primary screen, streptokinase expression inhibitor project, SKKanGAS strain, BacTiter-Glo luminescence | AID 1662, 2009 | 6 h | 300,000 tested, 1.3% active | inhibition, % at 7.5 µM;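 active = mean replicate score, as percent of positive control median, at least 50; inconclusive = mean below 50 but one replicate at or above 50; inactive = mean and every replicate below 50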;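 also: strain carries kanamycin resistance gene driven by streptokinase promoter and grows in 40 µg/ml kanamycin; loss of luminescence reflects streptokinase promoter inhibition or plain growth inhibition; 0% = median of DMSO wells and 100% = positive control at its reference dose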
# MPTP block: mitochondrial permeability transition pore inhibitors, primary screen, biochemical, isolated mouse mitochondria, absorbance | 360,000 tested, 1.4% active | Ca2+ swelling absorbance, 30 min | AID 602449, 2012 | inhibition, % at 10 µM;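 active = inhibition of 50% or more, scaled per plate between neutral and stimulator controls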;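 also: 0% = DMSO wells given calcium and 100% = 1 mM EGTA wells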
# Calb FLC: C. albicans growth inhibition with fluconazole, primary screen, CaCi-2 strain, Alamar Blue fluorescence; C. albicans CaCi-2 (fluconazole-resistant clinical isolate) + fluconazole, 48 h; growth inhibition, % (concentration not given with the values); 300,000 tested, 0.57% active;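 active = growth inhibition above about 58% in most replicates, limit read from the data, passing the limit was not always enough; inconclusive = exactly half the replicates above a set limit; inactive = most replicates below a set limit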;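 also: all wells also contain fluconazole at 8 µg/ml as a sub-toxic cotreatment; 0% = median of DMSO wells and 100% = median of geldanamycin control wells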
# Beta apoptosis: inhibitors of cytokine-induced beta cell apoptosis, primary screen, luminescence; INS-1E cytokine-induced death, ATP luminescence, 48 h; percent of positive-control rescue, neutral wells zero; protection from apoptosis, % (concentration not given with the values); 300,000 tested, 0.8% active;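 active = Every replicate reaches about 75%, or at least half do and their mean reaches it too, limit read from the data; inconclusive = At least half of replicates reach the limit but their mean does not; inactive = Under half of replicates reach the limit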;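 also: 0% = cytokine-treated negative control wells and 100% = positive control rescue; higher means more ATP so stronger rescue from cytokine killing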
# An asterisk follows results filed as active; ? = inconclusive; · = no result shown.
SMILES,CSC inhib,Mdm2-MdmX inh,SKKanGAS inh,MPTP block,Calb FLC,Beta apoptosis
CN(C1=C(NC(=O)c2ccc(Cl)cc2)C(=O)c2ccccc2C1=O)c1ccccc1,64,33,2,10,3,93*
CC(C)C[C@H](NC(=O)c1nc[nH]c1C(=O)NCCCCCNC(=O)OC(C)(C)C)C(=O)OC(C)(C)C,3,0,9,0,-7,9
COC(=O)C1CCN(C(=O)/C=C/c2ccccc2)CC1,-1,-21,-5,1,29,-3
CC(C)C(=O)Nc1ccc(C(=O)NNC(=O)CCCOc2ccc(Cl)cc2Cl)cc1,-4,-2,2,0,-8,0
CCCCOc1ccc(C(=O)Nc2ccc3c(c2)OCO3)cc1,93*,-42,2,1,-21,1
O=[N+]([O-])c1ccc(/C=N/Nc2cc(Cl)nc(-c3ccccc3)n2)cc1,-5,31,3,5,-6,11
COc1ccc(Cl)cc1NC(=O)NC1CCCCC1,4,7,-1,1,-5,0
CC(OC(=O)Cn1cnc2c1c(=O)n(C)c(=O)n2C)C(=O)NCc1ccccc1 (configuration not stated),-12,41,1,0,2,-2
CC(C)(C)c1nnc(NC(=S)Nc2ccccc2)s1,5,-45,22,1,9,3
Cc1ccc(OCCSc2nc3ccccc3n2CC(=O)O)c(C(C)C)c1,-4,6,1,1,-3,0
O=c1cc(-c2ccccc2Cl)oc2cccc(O)c12,-4,9,18,-1,6,1
CCOC(=O)C(=O)N1c2ccccc2C(N(C(=O)C(=O)OCC)c2ccccc2)CC1C (configuration not stated),-14,-29,4,2,-1,-10
CN(C)CCN(C(=O)c1ccc2c(c1)OCCO2)c1nc2c(Cl)cccc2s1,-5,-1,1,2,3,-9
O=C(Nc1ccc(Cl)c(C(F)(F)F)c1)[C@@H]1CC=C[C@@H]2CCN(Cc3ccccc3)C(=O)[C@@H]21,1,16,-3,3,3,0
Cc1csc(SCC(=O)Nc2nc3ccccc3s2)n1,1,5,1,-7,-17,4
Cc1ccc(NC(=S)c2nc3ccccc3[nH]2)cc1,53,-55,93*,1,85*,54
O=C(O)C(c1ccccc1)N1C(=O)/C(=C\c2ccc(-c3ccccc3Cl)o2)SC1=S (configuration not stated),·,0,102*,2,33,·
COc1ccc(C2C(C(=O)c3ccccc3)=C(C)Nc3nc4ccccc4n32)c(OC)c1 (configuration not stated),-3,31,89*,2,8,·
S=c1[nH]c(-c2ccccc2)cn1/N=C/c1cccc2ccccc12,59,34,57*,-2,-4,6
CCN(CC)c1nc(SCCOC(=O)Nc2ccccc2)nc(N(CC)CC)n1,81*,18,10,5,5,8
COc1ccc2cc(S(=O)(=O)N3CCCCC3)ccc2c1S(=O)(=O)N1CCCCC1,8,18,13,0,-3,13
Cc1cc(NC(=O)COC(=O)[C@@H](NS(=O)(=O)c2ccc(Br)cc2)C(C)C)no1,-7,-2,-6,3,111*,-3
CCN(CC)c1ccc(NC(=O)c2ccccc2Br)cc1S(=O)(=O)Nc1ccccc1OC,3,-6,4,7,-20,33
COC(=O)c1[nH]c2cc(C)ccc2c1NC(=O)CN1CCc2cc(OC)c(OC)cc2C1,-2,28,3,4,100*,-8
O=C(/C=C/c1ccccc1)NC(=S)NNC(=O)c1ccco1,-12,19,76*,-5,-1,3
SMILES,CSC inhib,Mdm2-MdmX inh,SKKanGAS inh,MPTP block,Calb FLC,Beta apoptosis
O=c1[nH]cnc2scc(C3COc4ccccc4O3)c12 (configuration not stated),-10,0,9,-1,7,-3
O=C(O)c1ccccc1C(=O)Nc1ccc(Nc2ccc([N+](=O)[O-])cc2[N+](=O)[O-])cc1,-11,20,4,1,2,1
Sc1nnc(-c2ccc(Cl)cc2)n1Cc1ccccc1,76*,4,·,-3,·,6
CCCOc1c(Cl)cc(C(=O)Nc2ccc3c(c2)OCO3)cc1OCC,79*,39,8,4,1,15
Cc1ccc(S[C@@H](CCN2CC[C@H](C)CCC2=O)c2ccccc2)cc1,40,-3,12,1,2,-1
Cc1nn(-c2ccccc2)c2[nH]c(=O)c(CNCc3ccc4c(c3)OCO4)cc12,·,12,-2,-2,-9,1
NC(c1csc(NC(=O)Nc2cccc(Cl)c2)n1)C1CCCCC1 (configuration not stated),·,·,·,2,·,·
O=C(CCl)c1ccc(Cc2ncc(C(F)(F)F)cc2Cl)s1,-16,45,55*,-1,1,3
CCC(CO)[n+]1c(C)cc(/C=C2\Sc3ccccc3N2Cc2ccccc2)cc1C (configuration not stated),26,·,·,4,·,105*
COc1cccc(-c2cc(C(F)(F)F)nc(N3CCCCC3)n2)c1,24,-33,57*,3,29,12
CCc1cc2cc(C(=O)Nc3ccc(F)cc3)sc2s1,-1,-31,5,8,-26,2
NS(=O)(=O)c1ccc(NC(=O)COC(=O)CCCN2C(=O)c3cccc4cccc(c34)C2=O)cc1,-12,6,·,-1,·,-7
Cc1ccc(S(=O)(=O)NCC2CCCO2)cc1 (configuration not stated),-21,6,-3,2,-1,-6
CC(=O)/C=C/n1c(=S)oc2ccccc21,-1,·,3,·,?,100*
NC(=S)n1[nH]c(-c2ccc([N+](=O)[O-])cc2)c(N=Nc2ccccc2[N+](=O)[O-])c1=O,·,·,·,44,·,·
CCc1ccc(/C(C)=N/NC(=O)c2ccccn2)cc1,-2,-23,-8,1,-11,1
O=C(/C=C/c1ccc(Br)cc1)NC(=S)NNC(=O)c1ccco1,19,17,106*,20,4,2
CCOC(=O)c1csc(Nc2nc3ccc(F)cc3s2)n1,34,-4,53*,2,3,22
O=C(NCc1ccc(F)cc1)c1ccc(Br)o1,-12,4,-4,0,2,2
Cc1[nH]n(-c2ccccc2)c(=O)c1/C=N\NC(=O)C1COc2ccccc2O1 (configuration not stated),8,8,65*,0,-3,78*
